Test results as given in PubChem BioAssay (NCI).
The panel holds about 83,000 compounds, 20% with a hit somewhere; the sample as a whole holds those more often.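 Plates (96-well) were seeded with cells, treated with compound at one concentration, and incubated for 48 hours before percent growth was determined.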 The source made the active and inactive calls. The calls were made as follows: active = growth percent below 10; inactive = the rest.

Experiments:
Test in all cases: NCI-60 one-dose screen, 48 h (100 = growth as untreated, 0 = no growth, -100 = all killed)
Conditions in all cases: 10 µM unless noted
[1] = tested on: HCT-15 colon
[2] = tested on: HT29 colon
[3] = tested on: SNB-75 CNS
[4] = tested on: SNB-19 CNS
[5] = tested on: U251 CNS
[6] = tested on: PC-3 prostate
[7] = tested on: SK-MEL-5 melanoma
[8] = tested on: UACC-62 melanoma
[9] = tested on: LOX IMVI melanoma
[10] = tested on: SK-MEL-28 melanoma
[11] = tested on: SK-MEL-2 melanoma
[12] = tested on: EKVX NSCLC
[13] = tested on: SN12C renal
[14] = tested on: UO-31 renal
[15] = tested on: TK-10 renal
[16] = tested on: ACHN renal
[17] = tested on: CAKI-1 renal
[18] = tested on: A498 renal
[19] = tested on: CCRF-CEM leukemia
[20] = tested on: MOLT-4 leukemia

Measured: growth

O=C(CSc1nc2ccccc2[nH]1)Nc1cccc(Cl)c1
inactive: [1] 109% | [2] 112% | [3] 81.6% | [4] 91.4% | [5] 104% | [6] 99.3% | [7] 104% | [8] 87.6% | [9] 99.6% | [10] 106% | [11] 104% | [12] 94.7% | [13] 93% | [14] 77.6% | [15] 109% | [16] 99.2% | [17] 80.7% | [18] 73.3% | [19] 104% | [20] 117%

CCc1cccc2c1S/C(=C/c1ccc(Cl)cc1)C2=O
inactive: [1] 92.5% | [2] 105% | [3] 73.3% | [4] 95.1% | [5] 99.2% | [6] 88.6% | [7] 99.4% | [8] 88.6% | [9] 93.8% | [10] 110% | [11] 105% | [12] 95% | [13] 90.5% | [14] 70.7% | [15] 170% | [16] 91.3% | [17] 87.3% | [18] 113% | [19] 98% | [20] 88.8%

O=c1cc(SCc2ccccc2)nc[nH]1
inactive: [1] 105% | [2] 109% | [3] 93.7% | [4] 107% | [5] 107% | [6] 97.7% | [7] 113% | [8] 108% | [9] 107% | [10] 133% | [11] 111% | [12] 94.9% | [13] 120% | [14] 103% | [15] 108% | [16] 108% | [17] 85.6% | [18] 113% | [19] 98.5% | [20] 89.4%

COc1ccc(-c2conc2-c2ccccc2)cc1
active: [3] -12.4% | [15] 6.72% | [18] -14%
inactive: [1] 17.9% | [2] 53.1% | [4] 30.1% | [5] 20.9% | [6] 20% | [7] 22.4% | [8] 17.8% | [9] 38.8% | [10] 55.3% | [11] 41.6% | [12] 52.7% | [13] 33.2% | [14] 45.2% | [16] 36.5% | [17] 33.5% | [19] 25.7% | [20] 34.4%

CN1CCN(Cc2ccc(NC(=O)c3ccc(C(C)(C)C)c(C#Cc4cnc5cccnn45)c3)cc2C(F)(F)F)CC1
active: [1] -73.2% | [2] -83.5% | [4] -63.1% | [5] -87.9% | [6] -65.6% | [7] -60.3% | [8] -71% | [9] -87.7% | [10] -68.8% | [12] -32.8% | [13] -67.4% | [14] -47% | [15] -93.8% | [16] -75.2% | [17] -45.1% | [19] -36.7% | [20] -57%
inactive: [3] 74.8% | [11] 33.7% | [18] 75.5%

c1ccc(OCc2nnc(-c3ccc(Oc4ccccc4)cc3)o2)cc1
inactive: [1] 103% | [2] 103% | [3] 98.5% | [4] 103% | [5] 95.4% | [6] 78.9% | [7] 100% | [8] 90.9% | [9] 102% | [10] 116% | [11] 91.4% | [12] 96.6% | [13] 99% | [14] 81.7% | [15] 103% | [16] 92.9% | [17] 97.1% | [18] 111% | [19] 96.7% | [20] 87.6%

C/C(=C(/c1ccccc1)c1ccc(N2C(=O)c3cccc4c(N5CCN(C)CC5)ccc(c34)C2=O)cc1)c1ccccc1
inactive: [1] 56.8% | [2] 24.8% | [3] 98.1% | [4] 88.9% | [5] 75.4% | [6] 61.4% | [7] 76.3% | [8] 73.5% | [9] 24.6% | [10] 88.4% | [11] 116% | [12] 62.4% | [13] 77.2% | [14] 66.9% | [15] 114% | [16] 89.5% | [17] 86.7% | [18] 86.3% | [19] 58% | [20] 54.3%

CCc1cccc2c3c(sc12)C(c1ccc(Cl)cc1)C(C#N)=C(N)O3 (stereo not given)
inactive: [1] 13.8% | [4] 27.1% | [5] 24.7% | [7] 29% | [8] 22.1% | [9] 26.6% | [10] 63.4% | [11] 40.2% | [12] 48.2% | [13] 38.3% | [14] 38.2% | [15] 69% | [16] 33.7% | [18] 10.8% | [20] 12.2%
active: [2] 6.86% | [3] -10.2% | [6] 7.23% | [17] 3.05% | [19] 5.24%

CC(C)C(=O)Nc1ccc(-c2nc(-c3cccc(OCCN4CCOCC4)c3)c(-c3ccnc(Br)c3)[nH]2)cc1
inactive: [1] 20.1% | [2] 16.9% | [4] 51.4% | [5] 25% | [6] 40.7% | [7] 45.8% | [8] 33.5% | [9] 27.7% | [10] 43.9% | [11] 36.2% | [12] 77.2% | [13] 70.5% | [14] 12.4% | [15] 85.3% | [16] 58.7% | [17] 44% | [18] 54.7% | [19] 29% | [20] 10.6%
active: [3] -4.1%

CNc1ccc(Nc2cccc(C)c2)c2c1C(=O)c1ccccc1C2=O
inactive: [1] 85.1% | [2] 96.6% | [3] 96.3% | [4] 99.6% | [5] 95.4% | [6] 95% | [7] 91% | [8] 64.9% | [9] 81.5% | [10] 114% | [11] 60% | [12] 164% | [13] 80.4% | [14] 58.3% | [15] 100% | [16] 78.1% | [17] 131% | [18] 89.2% | [19] 102% | [20] 85.1%

CC1=C(SCCC(=O)OC(C[Se]C2=C(C)C(=O)c3ccccc3C2=O)C(=O)NC(C)(C)C)C(=O)c2ccccc2C1=O (stereo not given)
active: [1] 1.48% | [2] -5.09% | [3] -95.9% | [4] -92.6% | [5] -69% | [6] -64% | [7] -99.4% | [8] -91.2% | [9] -52.2% | [10] -96% | [11] 2.5% | [12] -71.2% | [13] -64.4% | [14] -41.2% | [15] -94.3% | [16] -78.3% | [17] -56.4% | [18] -40.6% | [19] -23%
inactive: [20] 13.1%

Cc1ccc(C2CC(c3ccc(Nc4ccnc5cc(Cl)ccc45)cc3)=NN2C=O)cc1 (stereo not given)
inactive: [1] 18.6% | [2] 41.8% | [3] 76.3% | [4] 74.4% | [5] 58.6% | [6] 57.4% | [7] 10.4% | [8] 36.9% | [9] 34% | [10] 51.7% | [11] 72.2% | [12] 50.1% | [13] 55.1% | [14] 31.9% | [15] 83.2% | [16] 34.8% | [17] 49% | [18] 73.4% | [19] 28.2% | [20] 31.8%

O=c1c2cc(F)ccc2sc2c(NCCN3CCOCC3)nc3ccccc3c12
inactive: [1] 20.8% | [2] 21.6% | [3] 59.5% | [4] 75.3% | [5] 52.4% | [6] 69% | [7] 95.1% | [8] 81.5% | [9] 20.6% | [10] 96.7% | [11] 110% | [12] 91.6% | [13] 72.8% | [14] 42% | [15] 79.2% | [16] 64.7% | [17] 33.2% | [18] 58.3% | [19] 57% | [20] 52.1%

COc1cccc(-c2nc(-c3ccc(NS(=O)(=O)c4ccccc4)cc3)[nH]c2-c2ccnc(Br)c2)c1
inactive: [2] 32.8% | [3] 15% | [4] 39.8% | [5] 35.4% | [6] 15.1% | [7] 41.7% | [8] 14.8% | [10] 25.6% | [11] 10.5% | [12] 32.1% | [13] 28.4% | [14] 11.8% | [15] 46.3% | [16] 11.9% | [17] 18.3% | [18] 28.4% | [19] 18.9%
active: [1] 3.93% | [9] 4.69% | [20] 4.8%

NS(=O)(=O)c1ccc(-n2nc(C(=O)N/N=C\c3ccc(F)cc3)cc2-c2ccc(Br)cc2)cc1
inactive: [1] 54.3% | [2] 66.4% | [3] 37.4% | [4] 83% | [5] 89% | [6] 72.2% | [7] 87.2% | [8] 64.4% | [9] 74.9% | [10] 77.8% | [11] 80% | [12] 72.7% | [13] 92.7% | [14] 75% | [15] 121% | [16] 88.2% | [17] 41.8% | [18] 31.9% | [19] 74.8% | [20] 80.4%

Nc1nc2ccccc2c2c(=O)c3cc(F)ccc3sc12
inactive: [1] 98.6% | [2] 99.8% | [3] 93.1% | [4] 101% | [5] 105% | [6] 103% | [7] 98.5% | [8] 102% | [9] 99.6% | [10] 103% | [11] 110% | [12] 91.5% | [13] 101% | [14] 91.3% | [15] 110% | [16] 101% | [17] 107% | [18] 89.7% | [19] 105% | [20] 101%
